From PubChem
A selection: hits, their analogues and other compounds. The true share with any hit is near 8%.
MCF10A rereplic: A quantitative high throughput screen for small molecules that induce DNA re-replication in MCF 10a normal breast cells; MCF 10A DNA re-replication, Hoechst nuclear intensity, 48 h; Potency, µM (highest dose often 46.1 µM), for inactives: at the top dose activity, positive = re-replication, most hits filed as activators; actives 2.9% (n = 350,000); further: % of control where 0% means no effect; nearly all actives have a fitted effect of over 50% in size
HT1080 IDH1KD tx: qHTS for induction of synthetic lethality in tumor cells producing 2HG: qHTS for the HT-1080-IDH1KD cell line; HT-1080 IDH1 knockdown viability, ATP luminescence, 48 h; Potency, µM (series often up to 46.1 µM), without a hit: at the top dose activity, negative = toxicity, hits mostly cytotoxic; actives 2% (n = 360,000); AID 686971, 2013;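 further: 0% = DMSO wells and -100% = cell-free medium wells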
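Knockdown cells (IDH1KD HT-1080) received compounds 2 h after plating at 750 cells/well and were kept 48 h at 37 °C in 5% FBS RPMI. A CellTiter-Glo luminescence read gave % activity for curve fitting.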
SW480 rerep: A quantitative high throughput screen for small molecules that induce DNA re-replication in SW480 colon adenocarcinoma cells; actives 1.8% (n = 340,000); Potency, µM (highest dose often 46.1 µM), for inactives: at the top dose re-replication activation, hits mostly activators; SW480 DNA re-replication, Hoechst DNA content imaging, 48 h; AID 624297, 2012; further: % of control where 0% means no effect; nearly all actives have a fitted effect of over 55% in size
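First, 250 cells per well were seeded. Next, compound or vehicle (23 nL) was pinned in, plates sat 48 hr at 37 C. Finally Hoechst was added for 40 min before fluorescence scanning.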
HT1080-NT tox: qHTS for induction of synthetic lethality in tumor cells producing 2HG: qHTS for the HT-1080-NT fibrosarcoma cell line; HT-1080-NT fibrosarcoma viability, CellTiter-Glo ATP luminescence, 48 h; Potency, µM (series often up to 46.1 µM), inactives show top-dose activity, negative = less viability, actives largely listed as cytotoxic; actives 1.6% (n = 360,000);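 further: NT is the 2HG producing partner of a matched IDH1 knockdown line; 0% = DMSO-treated cells and -100% = media-only wells without cells; nearly all actives have a fitted effect of over 55% in size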
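Compounds were tested in concentration-response format on HT-1080-NT cells for 48 hours at 37 degrees C. Cell viability came from CellTiter-Glo luminescence; curves were classified by r2, response magnitude and activity.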
KB-V1 MDR tox: qHTS assay for MDR1-selective chemotherapeutics: Primary screen using the drug-selected MDR subline cells KB-V1; KB-V1 MDR cells viability, CellTiter-Glo, 72 h; Potency, µM (highest dose often 46.1 µM), actives largely listed as cytotoxic; actives 3.4% (n = 400,000); further: on the % scale 0 is the no-effect control and ±100 the full control effect; nearly all actives have a fitted effect of over 60% in size
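KB-V1 MDR subline cells in DMEM (phenol-red free, 10% FBS) exposed to compounds in qHTS concentration series for 72 h at 37 degrees C. Viability read by CellTiter-Glo luminescence; concentration-effect curves fitted after normalization and correction.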
KB-3-1 cytotox: qHTS assay for MDR1-selective chemotherapeutics: Primary screen using the parental adenocarcinoma cell KB-3-1; KB-3-1 viability, CellTiter-Glo ATP luminescence, 72 h; actives 1.4% (n = 400,000); Potency, µM (top dose mostly 46.1 µM), hits mostly cytotoxic; AID 1347075, 2019; further: on the % scale 0 is the no-effect control and ±100 the full control effect; nearly all actives have a fitted effect of over 60% in size
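Cytotoxicity in the drug-sensitive parental line KB-3-1 was scored as loss of CellTiter-Glo luminescence following 72 h incubation with compound. Values come from curve fitting of normalized concentration-response data.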
The depositor's hits bear a star; i = inactive; ? = inconclusive; . = not tested or not shown; ! = a repeat was not active; [ ] = remark or other dose. The call rests on the fitted dose curve; in most records, active means well fitted curve in the direction sought with a large enough effect; inconclusive means small, poorly fitted or top-dose-only effect, or another doubt; inactive means no such curve, though single readings can be large; an effect the other way counts as inactive or inconclusive. Potency means the concentration at half of the fitted maximal effect.

SMILES | MCF10A rereplic | HT1080 IDH1KD tx | SW480 rerep | HT1080-NT tox | KB-V1 MDR tox | KB-3-1 cytotox
CC(=O)Nc1ccc(S(=O)(=O)NCCOc2ccc(Cl)cc2C)cc1 | -12% | -15% | 5% | -26% | i | 8.2µM*
COc1ccc(/C(N)=N/OC(=O)Cc2ccc(OC)c(OC)c2)cc1 | 2% | 16% | -6% | ? | 8.2µM* | ?
C=CC(=O)Nc1ccc(CN2C(=O)N(c3c(Cl)c(OC)cc(OC)c3Cl)Cc3cnc(NCCCCN(CC)CC)nc32)cc1 | ? | 15µM* | ? | 23µM* | i | 12µM*
COc1ccc(S(=O)(=O)Nc2ccc(F)c(F)c2)cc1Cl | -3% | ? | -1% | ? | i | i
Cc1cccc(C(=O)N2[C@@H](C(C)C)COc3cc(Br)ccc3S2(=O)=O)c1 | 8.2µM* | ? | 2% | ? | ? | ?
COc1ccc(C2=Nn3c(nnc3-c3cccnc3)SC2)cc1OC | 11% | -19% | 1% | -1% | ? | i
COc1ccc(-c2csc(N(CCCN(C)C)C(=O)c3ccccc3Cl)n2)cc1 | ? | 18µM* | ? | 21µM* | ? | 16µM*
COC(=O)c1c(NC(=O)CN2C(=O)NC3(CCCCC3C)C2=O)sc2c1CCC2 (stereo not given) | 0% | ? | 5% | -27% | i | 10µM*
CCc1nnc(NC(=O)CSc2ccc(-c3nc4ccc(C)cc4[nH]3)cn2)s1 | ? | 4% | 0% | -1% | 7.3µM* | i
CCCc1ccc(C(=O)NNC(=O)c2ccc(Cl)cc2)cc1 | -7% | 7% | -12% | -3% | i | i
CCC(c1ccc(O)c(O)c1)C(CC)c1ccc(O)c(O)c1 (stereo not given) | -13% | 21µM* | 10µM* | 23µM* | i | i
Cc1ccc(-n2nnnc2SCn2nnc3ccccc3c2=O)cc1 | -2% | -9% | -5% | -12% | i | i
Cc1ccc(N(CC(O)COCc2ccco2)S(=O)(=O)c2ccc(C)cc2)cc1 (stereo not given) | ? | ? | ? | -3% | 21µM* | i
O=S1(=O)N=C(Oc2ccc(Br)cc2)c2ccccc21 | . | . | . | . | i | i
COC(=O)[C@@H]1[C@@H](C#N)C2(c3ccccc3-c3ccccc32)N(c2ccc(Cl)cc2)N1C#N | 5.2µM* | 23µM* | ? | 23µM* | ? | ?
CCc1noc(C)c1C(=O)Nc1nc(-c2ccc(OC)c(OC)c2)cs1 | 21% | -10% | ? | -11% | 10µM* | i
CC(=O)c1nn(-c2ccccc2)cc1C(=O)c1cccc(Br)c1 | 1.6µM* | -1% | ? | -6% | i | i
COc1cccc(NC(=O)/C=C/c2ccccc2[N+](=O)[O-])c1 | -4% | -21% | -7% | -17% | ? | ?
COc1ccc(C(=O)NC(=S)Nc2cccc(NC(=O)c3ccco3)c2)cc1[N+](=O)[O-] | 3% | 0% | 2% | -2% | i | i
CC(=O)N1CCN(S(=O)(=O)c2cccc(C(=O)OCC(=O)N(Cc3ccccc3)C(C)(C)C)c2)CC1 | 7.3µM* | 3% | -9% | 0% | i | i
Cn1c(=O)cc2c3c(c(N4CCCCC4)ccc31)C(=O)c1ccccc1-2 | 25% | 0% | ? | -12% | i | i
Cc1ccc(CNC(=O)CCn2cnc3ccccc3c2=O)cc1 | . | . | . | . | i | i
O=C(CSc1ccccc1)N1CCN(c2ccccn2)CC1 | -5% | 12% | ? | -1% | i | i
COc1ccc(N2CCN(C(=O)CCn3nc(C)c(S(=O)(=O)N4CCCC4)c3C)CC2)cc1 | . | . | . | . | i | i
O=C(c1ccc(Br)cc1)C(CN1CCOCC1)c1ccccc1 (stereo not given) | 18µM* | 7.3µM* | ? | 10µM* | ? | ?
SMILES | MCF10A rereplic | HT1080 IDH1KD tx | SW480 rerep | HT1080-NT tox | KB-V1 MDR tox | KB-3-1 cytotox
CCOC(=O)c1sc(NC(=O)c2ccc(OC)cc2)nc1C | -4% | 21% | -6% | 15% | i | i
COc1cc2nc(N3CCCN(C)CC3)nc(NC3CCCCC3)c2cc1OC | . | ? | . | 18µM* | . | .
COCCNC(=O)c1cccc2c1-c1ccccc1C2=O | -2% | 19% | -5% | 18% | ? | i
COc1ccc(NC(=O)CN(C)C(=O)c2ccc(S(=O)(=O)N3CCOCC3)cc2)cc1 | . | 1% | . | -1% | ? | i
CCCCc1ccc(NC(=O)CSCc2cc(=O)[nH][nH]2)cc1 | 13µM* | 10% | -3% | -2% | ? | i
O=C1CCc2cc(S(=O)(=O)Nc3ccc4c(c3)CCC4)ccc2N1 | . | . | . | . | i | i
Cc1cc(C(=O)N2CCc3ccccc32)n(-c2ccccc2)n1 | ? | ? | ? | ? | ? | 10µM*
C=C1CCC(O)C2(C)CCC3C(C)C(=O)OC3C12O (stereo not given) | -2% | 5% | -10% | 6% | i | i
Cc1ccc2c(c1)Oc1ccc(NC(=O)CCCl)cc1C(=O)N2 | ? | 16µM* | ? | ? | ? | i
FC(F)(F)c1cccc(-c2nc3nc(Cl)c(Cl)nc3[nH]2)c1 | ? | ? | ? | ? | ? | 2.6µM*!
CCOC(=O)C1=C(C)N=c2sc(=Cc3cc(Cl)c(OCC(=O)O)c(Cl)c3)c(=O)n2C1c1cccc(OC)c1 (stereo not given) | . | 21µM* | . | 26µM* | i | i
Cc1cc(C)c(S(=O)(=O)N2CCN(C(=O)c3ccccc3OCc3c(C)noc3C)CC2)c(C)c1 | 10% | 0% | 0% | -7% | 7.3µM* | i
COc1ccc(/C=N/Nc2nnc(-c3ccccc3)c(=O)[nH]2)cc1 | ? | 13µM* | 18% | 13µM* | 13µM* | 5.2µM*
O=C(Nc1ccc(OCC(F)(F)C(F)F)c(C(F)(F)F)c1)c1ccc(Cl)cc1 | 23µM* | 15µM* | ? | 26µM* | ? | ?
Cc1c(Cl)cccc1NC(=O)c1ccc2c(c1)CCN2S(=O)(=O)c1ccccc1 | . | . | . | . | i | i
Oc1cccc2cc3cccc(O)c3c(O)c12 | 11% | 17% | -36% | -4% | i | i
